Reference: the supplement of paper PMC8728848
Many of the other results were omitted from the sample, so the strongest signals are more common in it than they were.

Key:
Test in all cases: glycan array binding signal (z-score within array); higher = stronger binding
Details in all cases: glycan notation: IUPAC condensed, linker removed
[1] = system: Neu5Ac(a2-6)Gal(b1-4)GlcNAc(b1-2)[Neu5Ac(a2-6)Gal(b1-4)GlcNAc(b1-4)]Man(a1-3)[GlcNAc(b1-4)][Neu5Ac(a2-6)Gal(b1-4)GlcNAc(b1-4)Man(a1-6)]Man(b1-4)GlcNAc(b1-4)GlcNAc
Outline: (§1)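 Arrays were curated from the Consortium for Functional Glycomics database, 3228 in total, and kept only where the protein sequence was available. Binding is expressed as a within-array Z-score. This score was averaged across arrays of the same protein sequence at different concentrations or buffers and across linkers, and negative values can be read as non-binding.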

[2] = system: Neu5Ac(a2-6)Gal(b1-4)GlcNAc(b1-3)Gal(b1-4)GlcNAc(b1-3)Gal(b1-4)GlcNAc(b1-2)Man(a1-3)[Neu5Ac(a2-6)Gal(b1-4)GlcNAc(b1-3)Gal(b1-4)GlcNAc(b1-3)Gal(b1-4)GlcNAc(b1-2)Man(a1-6)]GalNAc
Outline: as §1

[3] = system: Neu5Ac(a2-6)Gal(b1-4)GlcNAc(b1-3)Gal(b1-4)GlcNAc(b1-3)[Neu5Ac(a2-6)Gal(b1-4)GlcNAc(b1-3)Gal(b1-4)GlcNAc(b1-6)]GalNAc
Outline: as §1

[4] = system: Neu5Ac(a2-6)Gal(b1-4)GlcNAc(b1-3)Gal(b1-4)GlcNAc
Outline: as §1

[5] = system: Neu5Ac(a2-6)Gal(b1-4)GlcNAc6S
Outline: as §1

[6] = system: Neu5Ac(a2-6)Gal(b1-4)GlcNAc
Outline: as §1

[7] = system: Neu5Ac(a2-6)Gal(b1-4)GlcNAc(b1-6)[Gal(b1-3)]GalNAc
Outline: as §1

[8] = system: Neu5Ac(a2-6)Gal(b1-4)GlcNAc(b1-3)Gal(b1-3)GlcNAc
Outline: as §1

[9] = system: Neu5Ac(a2-6)Gal(b1-4)GlcNAc(b1-3)Gal(b1-4)[Fuc(a1-3)]GlcNAc(b1-3)Gal(b1-4)[Fuc(a1-3)]GlcNAc
Outline: as §1

Neu5Ac(a2-6)Gal(b1-4)Glc = system: Neu5Ac(a2-6)Gal(b1-4)Glc
Outline: as §1

Neurocan (Homo sapiens), O14594, sequence (O14594 other isoform, or with tags, fused parts or gaps): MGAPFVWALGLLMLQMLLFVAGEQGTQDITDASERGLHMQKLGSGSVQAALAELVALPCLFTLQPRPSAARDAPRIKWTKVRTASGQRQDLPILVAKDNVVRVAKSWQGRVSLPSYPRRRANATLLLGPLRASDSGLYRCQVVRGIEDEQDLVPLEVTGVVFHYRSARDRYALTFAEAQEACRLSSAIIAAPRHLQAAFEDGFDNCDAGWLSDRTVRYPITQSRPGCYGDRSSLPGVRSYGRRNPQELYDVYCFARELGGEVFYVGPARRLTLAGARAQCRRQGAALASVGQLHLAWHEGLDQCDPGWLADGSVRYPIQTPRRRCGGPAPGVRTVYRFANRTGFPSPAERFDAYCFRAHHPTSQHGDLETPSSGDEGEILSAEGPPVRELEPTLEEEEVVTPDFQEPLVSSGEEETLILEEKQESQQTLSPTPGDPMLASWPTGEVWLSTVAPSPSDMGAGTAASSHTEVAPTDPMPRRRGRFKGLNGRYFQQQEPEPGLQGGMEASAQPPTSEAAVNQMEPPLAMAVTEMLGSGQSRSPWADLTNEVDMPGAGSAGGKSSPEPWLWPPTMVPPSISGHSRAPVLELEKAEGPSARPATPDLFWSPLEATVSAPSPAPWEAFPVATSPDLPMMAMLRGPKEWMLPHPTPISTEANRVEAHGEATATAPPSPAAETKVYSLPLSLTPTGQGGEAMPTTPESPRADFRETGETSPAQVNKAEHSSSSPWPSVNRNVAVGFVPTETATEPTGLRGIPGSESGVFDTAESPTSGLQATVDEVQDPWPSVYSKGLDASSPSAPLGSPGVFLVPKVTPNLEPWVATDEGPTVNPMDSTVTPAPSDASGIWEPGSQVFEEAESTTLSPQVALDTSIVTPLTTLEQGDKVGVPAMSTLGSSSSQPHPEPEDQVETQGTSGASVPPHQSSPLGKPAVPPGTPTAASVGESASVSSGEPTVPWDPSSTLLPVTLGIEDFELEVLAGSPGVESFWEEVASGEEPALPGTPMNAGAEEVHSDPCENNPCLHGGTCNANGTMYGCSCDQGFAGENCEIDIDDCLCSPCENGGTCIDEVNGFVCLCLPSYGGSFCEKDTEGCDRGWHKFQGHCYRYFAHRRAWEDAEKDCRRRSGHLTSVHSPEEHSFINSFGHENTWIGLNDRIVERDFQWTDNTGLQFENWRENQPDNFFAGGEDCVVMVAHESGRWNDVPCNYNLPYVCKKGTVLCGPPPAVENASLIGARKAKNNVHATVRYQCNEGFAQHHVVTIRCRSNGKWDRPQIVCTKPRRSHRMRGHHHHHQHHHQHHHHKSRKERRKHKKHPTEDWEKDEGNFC
CHI3L1 (Homo sapiens), P36222, sequence (P36222 whole entry): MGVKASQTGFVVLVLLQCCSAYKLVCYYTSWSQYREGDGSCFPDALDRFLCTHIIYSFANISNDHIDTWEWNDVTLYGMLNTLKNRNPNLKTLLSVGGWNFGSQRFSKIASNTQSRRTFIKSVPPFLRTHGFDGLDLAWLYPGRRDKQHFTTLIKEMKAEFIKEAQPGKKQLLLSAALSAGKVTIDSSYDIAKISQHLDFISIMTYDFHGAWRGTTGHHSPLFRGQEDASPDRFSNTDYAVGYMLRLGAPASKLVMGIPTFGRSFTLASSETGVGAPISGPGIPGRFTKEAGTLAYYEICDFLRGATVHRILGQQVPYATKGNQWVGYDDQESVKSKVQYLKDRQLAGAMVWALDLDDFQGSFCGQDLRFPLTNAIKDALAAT
Avaren (Actinomycete K97), sequence (chain, as listed by the source): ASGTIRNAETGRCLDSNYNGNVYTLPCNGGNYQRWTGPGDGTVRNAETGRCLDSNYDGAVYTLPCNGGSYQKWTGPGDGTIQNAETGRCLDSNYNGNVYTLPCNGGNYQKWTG
C3b (Homo sapiens), P01024, sequence (P01024 23-667): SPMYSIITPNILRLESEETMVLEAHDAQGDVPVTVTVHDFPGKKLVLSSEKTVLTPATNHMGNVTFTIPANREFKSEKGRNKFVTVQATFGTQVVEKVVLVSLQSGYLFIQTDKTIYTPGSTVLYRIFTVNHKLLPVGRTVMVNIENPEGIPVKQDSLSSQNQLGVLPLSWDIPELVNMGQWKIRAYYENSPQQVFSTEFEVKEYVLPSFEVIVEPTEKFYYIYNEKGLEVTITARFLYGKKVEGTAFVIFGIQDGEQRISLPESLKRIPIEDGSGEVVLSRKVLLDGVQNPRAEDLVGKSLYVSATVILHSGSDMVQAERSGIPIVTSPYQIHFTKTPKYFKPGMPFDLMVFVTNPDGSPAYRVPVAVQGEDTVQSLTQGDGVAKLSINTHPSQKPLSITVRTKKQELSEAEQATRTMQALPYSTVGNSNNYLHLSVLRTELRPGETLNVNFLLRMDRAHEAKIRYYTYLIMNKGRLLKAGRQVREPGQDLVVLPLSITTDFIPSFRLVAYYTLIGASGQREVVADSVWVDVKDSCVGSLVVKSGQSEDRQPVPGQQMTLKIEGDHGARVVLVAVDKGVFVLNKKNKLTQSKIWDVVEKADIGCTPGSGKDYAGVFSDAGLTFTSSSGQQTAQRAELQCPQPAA
PILRb (Mus musculus), Q2YSF2, sequence (Q2YSF2 entry or part of it): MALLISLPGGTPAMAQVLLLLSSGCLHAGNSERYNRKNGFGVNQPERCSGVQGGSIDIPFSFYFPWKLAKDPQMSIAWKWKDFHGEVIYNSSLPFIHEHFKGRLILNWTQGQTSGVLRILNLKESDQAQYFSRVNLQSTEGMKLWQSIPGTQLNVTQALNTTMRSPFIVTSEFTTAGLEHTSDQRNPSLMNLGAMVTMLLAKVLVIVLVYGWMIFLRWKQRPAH
Aggrecan (Rattus norvegicus), NP_071526, sequence (chain, as listed by the source): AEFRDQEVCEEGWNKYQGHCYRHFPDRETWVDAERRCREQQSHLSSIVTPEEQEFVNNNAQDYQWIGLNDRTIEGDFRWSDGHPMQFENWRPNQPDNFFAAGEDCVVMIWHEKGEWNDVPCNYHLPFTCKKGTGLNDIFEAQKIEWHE
Regenerating Gene IV (Homo sapiens), Q9BYZ8, sequence (Q9BYZ8 whole entry, looked up): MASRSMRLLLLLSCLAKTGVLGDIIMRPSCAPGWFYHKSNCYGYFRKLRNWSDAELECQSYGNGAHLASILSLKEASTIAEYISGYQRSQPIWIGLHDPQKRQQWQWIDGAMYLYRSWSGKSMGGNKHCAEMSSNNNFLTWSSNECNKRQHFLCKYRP
PILRa (Mus musculus), Q2YSF3, sequence (Q2YSF3 entry or part of it): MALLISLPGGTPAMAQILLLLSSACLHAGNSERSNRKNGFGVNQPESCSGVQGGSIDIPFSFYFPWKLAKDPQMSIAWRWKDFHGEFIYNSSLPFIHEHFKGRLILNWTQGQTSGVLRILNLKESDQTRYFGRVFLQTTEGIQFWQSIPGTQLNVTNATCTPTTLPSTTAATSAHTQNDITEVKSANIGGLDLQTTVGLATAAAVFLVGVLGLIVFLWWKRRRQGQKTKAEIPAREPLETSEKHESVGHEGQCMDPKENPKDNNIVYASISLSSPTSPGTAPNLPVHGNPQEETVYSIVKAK

Substance: MpAFP RI GFP (Marinomonas primoryensis)
- glycan array binding signal (z-score) [1]: 0.092
- glycan array binding signal (z-score) [2]: 3.43
- glycan array binding signal (z-score) [3]: 1.36

Substance: CHI3L1 (Homo sapiens), P36222
- glycan array binding signal (z-score) [4]: -0.105
- glycan array binding signal (z-score) [5]: -0.139

Substance: Regenerating Gene IV (Homo sapiens), Q9BYZ8
- glycan array binding signal (z-score) [6]: -0.335

Substance: Avaren (Actinomycete K97)
- glycan array binding signal (z-score) [7]: -0.134
- glycan array binding signal (z-score) [5]: -0.14

Substance: Aggrecan (Rattus norvegicus), NP_071526
- glycan array binding signal (z-score) [4]: -0.113

Substance: HARE (Homo sapiens), Q8WWQ8
- glycan array binding signal (z-score) [4]: -0.057

Substance: Neurocan (Homo sapiens), O14594
- glycan array binding signal (z-score) [8]: 0.267
- glycan array binding signal (z-score) [9]: -1.44

Substance: Siglec-8 (Homo sapiens), Q9NYZ4
- glycan array binding signal (z-score) [9]: 0.008
- glycan array binding signal (z-score) ([6]; mutation: R125K): -0.306

Substance: PILRb (Mus musculus), Q2YSF2
- glycan array binding signal (z-score) [6]: -0.349

Substance: C3b (Homo sapiens), P01024
- glycan array binding signal (z-score) [5]: 0.107
- glycan array binding signal (z-score) (Neu5Ac(a2-6)Gal(b1-4)Glc): -0.687

Substance: PILRa (Mus musculus), Q2YSF3
- glycan array binding signal (z-score) [5]: 1.51
